{"source": "PubChem BioAssay AID588849", "about": "(Broad Institute, 2011)", "note": "Results with a measured potency or affinity are listed apart. A number with no mark means an inactive call. No rule for the calls is given here."}
{"target": "CAAX prenyl protease 2 (Homo sapiens) (UniProt Q9Y256)", "sequence (Q9Y256 whole entry, looked up)": "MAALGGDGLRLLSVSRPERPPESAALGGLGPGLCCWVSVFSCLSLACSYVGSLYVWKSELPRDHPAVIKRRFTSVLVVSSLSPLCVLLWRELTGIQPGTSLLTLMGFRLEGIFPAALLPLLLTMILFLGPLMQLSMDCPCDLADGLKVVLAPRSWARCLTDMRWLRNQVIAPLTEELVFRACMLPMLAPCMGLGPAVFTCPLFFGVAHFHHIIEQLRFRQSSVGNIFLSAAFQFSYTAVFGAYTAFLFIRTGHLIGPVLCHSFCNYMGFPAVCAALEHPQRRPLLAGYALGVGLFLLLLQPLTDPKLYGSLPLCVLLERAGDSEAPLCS", "experiment": "human Rce1 protease inhibitors, dose response, biochemical, yeast membranes, quenched-peptide fluorescence, cherry-pick (AID 588849)", "conditions": "yeast membrane fractions expressing human Rce1, quenched-peptide fluorescence, 4 h; series mostly up to 10 µM; activity change, negative = inhibition: at the top concentration"}
{"smiles": "Cc1cc(C)cc(Nc2nc(-c3ccc(S(=O)(=O)N4CCCC4)cc3)cs2)c1", "activity change, negative = inhibition": "-3.32% [at 3.5 µM]"}
{"smiles": "Nc1nonc1-n1nnc(C(=O)N/N=C/c2ccoc2)c1CSc1ccccc1", "activity change, negative = inhibition": "-26.2%"}
{"smiles": "CCCCCCCCNC(C)C(O)c1ccc(SC(C)C)cc1", "note": "(stereo unspecified)", "activity change, negative = inhibition": "-17.8%"}
{"smiles": "CCCn1c(O)c(N=NC(=O)CNC(=O)Cc2ccc(OC)cc2)c2ccccc21", "activity change, negative = inhibition": "-2.73%"}
{"smiles": "COc1ccc(Br)cc1C(=O)Nc1cc(C)cc(C)c1", "activity change, negative = inhibition": "-12.4%"}
{"smiles": "S=c1[nH]nc(-c2ccccc2)o1", "activity change, negative = inhibition": "-16.1%"}
{"smiles": "COc1ccc(CC(=O)OCC(=O)Nc2ccc(Br)cc2)cc1", "activity change, negative = inhibition": "-9.13%"}
{"smiles": "CCCCCCCCCCOC(=O)Cn1c(COc2ccc(C)cc2)[n+](C)c2ccccc21", "activity change, negative = inhibition": "-18.4%"}
{"smiles": "CCC1(c2ccccc2)NC(=O)N(CC(=O)Nc2ccc3c(C)cc(=O)oc3c2)C1=O", "note": "(stereo unspecified)", "activity change, negative = inhibition": "138%"}
{"smiles": "O=C(O)c1ccc2cccc(Cl)c2c1O", "activity change, negative = inhibition": "-8.94%"}
{"smiles": "O=C1NC(c2ccc(Br)cc2)Nc2ccccc21", "note": "(stereo unspecified)", "activity change, negative = inhibition": "7.42%"}
{"smiles": "COc1cccc(-c2ccc(-c3noc(-c4ccccc4F)n3)c(OC)n2)c1", "activity change, negative = inhibition": "0.294%"}
{"smiles": "Cc1ccc(NS(=O)(=O)c2ccc(NC(=O)N3CCCCC3)cc2)cc1", "activity change, negative = inhibition": "5.86%"}
{"smiles": "O=C1CCN(Cc2ccccc2)CCN1[C@H](CSc1ccccc1)Cc1ccccc1", "activity change, negative = inhibition": "-12.4%"}
{"smiles": "C/C(=N\\NC(=O)c1ccc(Br)cc1)c1cccc(NC(=O)c2cccnc2)c1", "activity change, negative = inhibition": "-8.93%"}
{"smiles": "Cc1c(Cc2ccccc2)c(=O)oc2c(C)c(OCC(=O)N3CCC(C(=O)O)CC3)ccc12", "activity change, negative = inhibition": "-29.6%"}
{"smiles": "C/C(CC(=O)NCc1ccco1)=N\\NC(=O)c1ccc([N+](=O)[O-])cc1Cl", "activity change, negative = inhibition": "-10.1%"}
{"smiles": "Cc1nc(SC(C(=O)c2ccccc2)c2ccccc2)nc2ccccc12", "note": "(stereo unspecified)", "activity change, negative = inhibition": "-3.28%"}
{"smiles": "CSc1ccc(C(=O)C2CCCN(C(=O)c3cccnc3SC)C2)cc1", "note": "(stereo unspecified)", "activity change, negative = inhibition": "-5.94%"}
{"smiles": "COc1cccc(-c2cc(C(F)(F)F)n3ncc(S(=O)(=O)c4ccccc4)c3n2)c1", "activity change, negative = inhibition": "-7.38%"}
{"smiles": "Cc1cc2cc(C#N)c(NCCNC(=S)NCCCN3CCOCC3)nc2cc1C", "activity change, negative = inhibition": "-3.66%"}
